Several values for one entry are separate records, joined by “and”; a condition that tells them apart may be missing. Identical values can stand only once. Screen size: about 320,000 compounds; about 560 (0.17%) were called active. The full list was thinned out, with actives kept by preference. A number with no mark means an inactive call.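 Rule for the calls: active = inhibition above the campaign's mean inhibition across all tested compounds plus 3 SD (cut at about 9.5% in these data); inactive = the rest.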

The inhibition is the relative decrease from the control value, in per cent.

The target of this assay is Serine/threonine-protein phosphatase 5 (Homo sapiens) (UniProt P53041). In words: inhibition of human PP5 catalytic activity – biochemical, fluorescence, primary screen (AID 1987).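 Note: 0% = DMSO only and 100% = 100 µM cantharidin control.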 As to conditions: purified PP5c, OMFP substrate fluorescence; at 6.7 µM; hits give high values.
Serine/threonine-protein phosphatase 5 (Homo sapiens), sequence (P53041 whole entry, looked up): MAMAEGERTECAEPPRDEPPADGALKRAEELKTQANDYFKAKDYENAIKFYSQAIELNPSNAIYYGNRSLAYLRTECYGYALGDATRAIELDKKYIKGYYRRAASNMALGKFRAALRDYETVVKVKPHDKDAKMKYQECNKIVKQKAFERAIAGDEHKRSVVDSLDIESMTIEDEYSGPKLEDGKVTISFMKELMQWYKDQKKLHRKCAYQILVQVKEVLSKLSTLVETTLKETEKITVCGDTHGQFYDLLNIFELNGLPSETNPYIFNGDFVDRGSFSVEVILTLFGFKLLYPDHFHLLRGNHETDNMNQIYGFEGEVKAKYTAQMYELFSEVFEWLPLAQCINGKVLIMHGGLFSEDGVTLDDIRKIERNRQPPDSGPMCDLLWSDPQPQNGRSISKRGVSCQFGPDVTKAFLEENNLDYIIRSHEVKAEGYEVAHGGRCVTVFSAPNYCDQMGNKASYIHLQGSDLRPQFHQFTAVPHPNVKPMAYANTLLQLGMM
As for `O=C1Oc2ccccc2C(=O)/C1=C/c1ccccc1O`, the inhibition is 4.64%. Take `CCOC(=O)c1sc(N(Cc2ccccc2)C(=O)CN2C(=O)CN(C)C2=O)nc1C`: the inhibition was -1.26%. For the compound `CCC(C(=O)NCCC(C)C)N(Cc1ccccc1Cl)C(=O)c1snc(C(N)=O)c1N` (centres undefined), the inhibition is -2.16%. Then `O=C(O)c1n[nH]nc1-c1ccccc1`, with 50.7% (active); and `CC(=O)c1c(C)[nH]c(C(=O)Nc2cc(S(=O)(=O)N(C)C)ccc2C)c1C`, with 3.8%; and `O=C(CSc1n[nH]c(=O)n1-c1ccccc1)Nc1ccccc1C(F)(F)F`, with 1.79%. Take `C[C@H]1[C@H]2c3nc4ccccc4n3C[C@H]1ON2C1CCCCC1`: the inhibition is -1.65%.

As for `CC(C)CCn1cnc2c1c(=O)n(CC(=O)NC(N)=O)c(=O)n2Cc1ccccc1`, the inhibition was 1.52%.

In the case of `CNc1nc(-c2ccccc2)cc(-c2ccccc2)n1`, the inhibition was 3.18%. For `Nc1nc(SCC(=O)NN(c2ccccc2)c2ccccc2)n[nH]1`, the inhibition was -0.37%.

As for `O=C1C=C(c2cccc(Br)c2)C[C@@H](c2ccc(F)cc2)C1`, the inhibition was 2.74%. Then `CCC(=C/c1sc2ccc3ccccc3c2[n+]1C)/C=C1\Sc2ccc3ccccc3c2N1C`, with 13% (active); and `COc1ccc(NC(=O)COC(=O)CNC(=O)C2CCCCC2)cc1`, with -1.03%; and `N#Cc1c(-c2ccccc2)c(-c2ccccc2)n[nH]c1=O`, with -1.11%. Then `CCC(C)Sc1nc(C)nc2c1c(=O)n(C)c(=O)n2C` (centres undefined), with 2.18%. Consider `COc1ccc(NC(=O)CCCC(=O)c2ccccc2)cc1`, for which the inhibition was 0.28%.

On to `Cc1ccc(Nc2nc(N)nc(CSc3nnc(C)s3)n2)cc1`, for which the inhibition is 3.84%. Take `CC(C)OC(=O)c1cc(NC(=O)C2C3CCC(O3)C2C(=O)O)cc(C(=O)OC(C)C)c1` (centres undefined): the inhibition is 55.6% (active). Turning to `COCCOC1CCN(C(=O)c2ccc(OC)c(OC3CCN(C(C)C)CC3)c2)CC1`, the inhibition was 0.82%. With `C[C@H](NC(=O)c1[nH]cnc1C(=O)Nc1nccs1)c1ccccc1` the figure was 1.13%; with `CCN(CC(=O)NC1CCS(=O)(=O)C1)c1nc(-c2cccnc2)nc2ccccc12` (centres undefined), -1.12%; with `O=C(Cc1ccccc1Cl)N1CCOCC1`, -1.76%. `CSCc1ccc(C(=O)Nc2cc(C)cc(C)c2)cc1`: the inhibition was -1.23%. Take `CN1CC(=O)N=C1N`: the inhibition is 2.26% and -0.51%. With `CCOC(=O)Nc1ccc2c(c1)N(C(=O)CCCl)c1ccccc1[S@]2=O` the figure was -0.16%; with `CC(C)(C)C(=O)Nc1c(Br)c(C2CC2)nn1-c1ccccc1`, 0.27%; with `CCCn1c(C)cc(/C=C(\C#N)C(=O)OCC(=O)Nc2cc(OC)c(OC)c(OC)c2)c1C`, 0.54%. With `CCCCN(CCCC)CCCNC(=O)CN1C(=O)COc2ccc(S(=O)(=O)N3CCC(C)CC3)cc21`, the inhibition is -1.56%. With `O=C(NCc1ccccc1)C1=C[C@@H](c2ccc(C(F)(F)F)cc2)C[C@@H](OCc2ccc(CO)cc2)O1` the figure was 7.35%; with `CCN1CCN(CCNC(=O)c2ccc(/C=C3/Sc4ccccc4N(Cc4cccc(C)c4)C3=O)cc2)CC1`, 10.1% (active). With `CC(=O)Nc1ccccc1OC(C)C(=O)N1CCC(C)CC1` (centres undefined) the figure was -1.03%. For `CCN(C(=O)COc1ccc(C(=O)c2ccccc2)cc1)c1ccccc1`, the inhibition is 0.04%. On to `Cc1cc(C)n(-c2nnc(N3CCN(c4ccccc4)CC3)nn2)n1`, for which the inhibition was -0.74%. Regarding `O=C(C1=C[C@H](c2ccc(C(F)(F)F)cc2)C[C@H](OCc2ccc(CO)cc2)O1)N1CCN(Cc2ccccc2)CC1`, the inhibition was 9.64% (active). Take `N#CCc1c(C#N)c(N)nc(N2CCCC2)c1C#N`: the inhibition was 2.12%.

`Cc1ccc(NC2=NC(c3ccccc3)n3c(nc(C)cc3=O)N2)cc1` (centres undefined): the inhibition is 0.48%. For `O=S1(=O)CC/C(=N\Nc2ccc(F)cc2)c2ccsc21`, the inhibition was 1.6%.

For `O=C(OCc1cn(-c2ccc(Cl)c(Cl)c2)nn1)c1ccccc1Cl`, the inhibition was 1.67%. `CCNc1nc(NC(C)C)nc(N2CC(=O)N(CC(=O)OCC)C2=N)n1`: the inhibition was -0.1%. On to `NCCCC[C@@H]1NC(=O)[C@H](CCC(=O)O)NC(=O)c2cc([N+](=O)[O-])cc(I)c2NCC[C@@H](C(N)=O)NC1=O`, for which the inhibition was 4.27%. With `Cn1c(=O)c2sccc2n(Cc2ccc(Br)cc2)c1=O` the figure was 3.16%; with `COc1cccc(NC(=O)Nc2nnc(N3CCCCC3C)s2)c1` (centres undefined), 3.58%. With `Cc1noc(C)c1C(=O)N(CC(=O)NC1CCCC1)Cc1ccccc1F` the figure was 0.94%. In the case of `O=Cc1c(Nc2ccccc2Cl)nc2ccccn2c1=O`, the inhibition is -0.13%. For the compound `Cc1nnc(SCc2cc(=O)[nH]c(N3CCN(Cc4ccccc4)CC3)n2)s1`, the inhibition is 1.51%.

For the compound `Cc1sc(NC(=O)C2C3CCC(O3)C2C(=O)O)c(C(=O)OC(C)C)c1-c1ccc(Cl)cc1` (centres undefined), the inhibition is 15.1% (active). For the compound `N#C/C=C\Oc1ccc(Cl)cc1N`, the inhibition is -0.64%. With `CC(C)(C)S(=O)(=O)c1ccccc1-c1noc(-c2ccccc2)c1C(N)=O` the figure was -0.76%; with `CC1CC(C)(C)n2c(O)c(N=NC(N)=S)c3cccc1c32` (centres undefined), 3.55%.

Regarding `COc1ccc2c(c1)C(=O)Nc1cc(Cl)ccc1N2`, the inhibition was -0.62%. Take `CC(=O)NCc1ccc(S(=O)(=O)NC2CCN(Cc3ccccc3)CC2)cc1`: the inhibition was 2.13%.

On to `COCCNC(=O)c1ccc2c(c1)ncn2-c1ccc(C)c(Cl)c1`, for which the inhibition is -2.87%. With `CCn1c(C)nc2c1C(=O)c1ccccc1C2=O` the figure was -1.27%; with `Cc1nnc(SCC(=O)Nc2ncc3c(n2)CC(C)(C)CC3=O)s1`, 2.93%; with `COc1ccc(Cl)cc1C(=O)Nc1ccc(N(C)C(C)=O)cc1`, 0.43%. Take `CC1Cc2cc(/C(O)=C3\C(=O)C(=O)N(Cc4cccnc4)C3c3ccccc3F)ccc2O1` (centres undefined): the inhibition was -0.96%. With `COCCCNC(=O)C1CC(=O)N(CCc2ccc(F)cc2)C1` (centres undefined) the figure was -1.89%; with `C=CCN1CCN(C(=O)CCCc2ccccc2)CC1`, 2.37%; with `CCOC(=O)c1c(NC(=O)C2CCN(S(=O)(=O)c3ccc(Cl)cc3)CC2)sc2c1CCCC2`, 0.34%.

Regarding `CN(C)c1nc(N)nc(CSc2nnnn2-c2cccc3ccccc23)n1`, the inhibition is 11.6% (active). As for `Cc1c(CCC(=O)N[C@@H](CC(C)C)C(=O)O)c(=O)oc2c(C)c3oc4c(c3cc12)CCCC4`, the inhibition is -1.14%.

Regarding `CCn1ccnc1CNC(=O)CC1C(=O)NCCN1CCCc1ccccc1` (centres undefined), the inhibition is 0.82%. Then `CC(C)c1ccc(/C=C/C(=O)NCCCN2CCOCC2)cc1`, with 0.61%; and `Cc1ccc(CN2CCN(Cc3cccc(C)n3)CC2CCO)cc1` (centres undefined), with 0.2%; and `Cc1cccc(S(=O)(=O)N2CN(CC3CCCO3)c3nc4ccccc4nc32)c1` (centres undefined), with 3.91%.

Take `CCN(CC)C(=O)CSc1nnc(CNc2ccc(F)cc2)n1Cc1ccco1`: the inhibition was 3.87%.

Regarding `O=C(COc1ccccc1)Nc1ccc(F)cc1`, the inhibition was 0.71%.

`CC(C)(C)NC(=O)c1cccc(NC(=O)Cc2ccc(Br)cc2)c1`: the inhibition was 3.17%. For the compound `CC(C)(C)n1nc2c(c1NC(=O)c1ccc(S(=O)(=O)N3CCCC3)cc1)CS(=O)C2` (centres undefined), the inhibition was -2.2%. With `CCN(CC)c1nc(-c2ccccc2)cc(C(F)(F)F)c1C#N` the figure was 0.13%; with `COCCN(C(=O)COC(=O)Cc1cccc(OC)c1)c1c(N)n(Cc2ccccc2)c(=O)[nH]c1=O`, -0.76%; with `O=[N+]([O-])c1cccc2ncccc12`, 10.4% (active). Then `CC(C)C[C@H](NC(=O)C1CC(=O)N(c2ccc3c(c2)OCCO3)C1)C(=O)NC1CCCC1` (some centres undefined), with -0.77%; and `COc1ccccc1C(=O)NCCC(=O)N(C)Cc1cccnc1`, with 0.46%.

These data come from PubChem BioAssay AID1987 (The Scripps Research Institute Molecular Screening Center, 2009).
